Laboratory results published in ChEMBL document CHEMBL4296182, “CO-ADD screening of NIH NCI Diversity Set V”.
Entries with a potency or affinity are not part of this list.

What follows are compounds tested on Klebsiella pneumoniae. Settings: Concentration 20 uM; ASSAY_TEST Inhibition of Bacterial Growth; detection method Absorption (OD600); MEDIA CAMHB; plate type 384well; NBS; CORNING #3640; time 18 hr.

SMILES	Inhibition
O=C(O)c1ccccc1-c1ccccc1C(=O)Nc1ccc2c(c1)nc(O)c1ccccc12	7.34%
COc1cccc(NC(S)=Nc2ccc(O)cc2)c1	5.3%
Cc1cnc2c(N)cc(C)c(C)c2c1	9.31%
CC(C)c1ccc(-c2nc3ccccc3s2)cc1	12.27%
Cn1ncc2c(Nc3cccc(Cl)c3)nc(Nc3cccc(Cl)c3)nc21	11.58%
COc1ccc(C(=S)N2CCN(c3cccc(Cl)c3)CC2)cc1	17.03%
CC(C)(C)n1nc(C2CC2)cc1NC(=O)Nc1ccccc1	7.92%
c1ccc(-c2nc[nH]c2-c2ccccc2)cc1	6.07%
O=C(Nc1ccc(Cl)c(Cl)c1)Nc1ccccc1O	5.08%
Cc1ccc(/N=N\c2c(O)ccc3[nH]nnc23)cc1	11.98%
CCOC(=O)Nc1csnn1	14.72%
O=C(O)c1cc(O)ccc1/N=N/c1ccccc1	5.36%
COc1cc2c(c(OC)c1O)C(=O)CO2	1.47%
Cc1nc2ccccc2nc1NS(=O)(=O)c1ccc(N)cc1	7.2%
CNC1(C(N)=O)CCNCC1	15.69%
Cc1cccc(C(O)C(O)c2cccc(C)n2)n1 (stereo not drawn)	7.91%
COc1cc(/C=N/N=c2\[nH]c3c(=O)n(C)c(=O)n(C)c3[nH]2)ccc1O	-8.37%
COc1ccc(/N=N/c2ccc(N)nc2N)cc1	7.55%
CCC(CO)Nc1nc2ccc(Cl)cc2c2ccccc12 (stereo not drawn)	20.8%
CSc1ccc(NC(=O)Nc2cc(C)ccn2)cc1	13.34%

SMILES	Inhibition
CC1CCC(C(C)C)C(NC(=O)c2ccncc2)C1 (stereo not drawn)	10.65%
Cc1ccc(C)c(-n2c(-c3ccc(Br)cc3)cs/c2=N\C(=O)c2ccccc2F)c1	8.65%
O=C1C(Br)=Cc2cccc3cccc1c23	7.6%
Cn1ncc2c(Nc3ccc(Br)cc3)nc(Nc3ccc(Br)cc3)nc21	2.31%
NC(=O)c1cc(C(N)=O)nc(Cl)n1	2.11%
O=S(=O)(O)c1ccc(/N=N/c2ccccc2)cc1	7.84%
CCOC(=O)Nc1cc2c(c(N)n1)N=C(c1ccccc1)CN2	5.47%
Cc1nc2ccc(Cl)cn2c1[N+](=O)[O-]	13.85%
CC(C)(C)c1ccc(C(=O)Nc2ccc(S(N)(=O)=O)cc2)cc1	7.59%
O=C(O)c1cnn2c(S)ncnc12	8.17%
c1ccc(-c2nnc3oc(-c4cccs4)nn23)cc1	16.29%
Clc1ccccc1-c1nc(-c2ccncc2)no1 [PIFEXOLE]	9.18%
COC1OC(O)C(NC(=O)C(F)(F)F)CC1O (stereo not drawn)	16.01%
C=CCNC(=O)C1COc2ccccc2O1 (stereo not drawn)	7.35%
Cn1c(=O)c2c(nc(Cc3ccc(N)cc3)n2C)n(C)c1=O	16.58%
CSc1nc(C)cc(S)n1	5.27%
O=C(OCC(O)COC(=O)c1cccnc1)c1cccnc1	3.04%
CN1CCN(C(=O)Nc2ccc([N+](=O)[O-])cc2)CC1	6.75%
CCCc1cc(=O)oc2c3c(c4c(c12)OC(C)(C)C=C4)OC(C)[C@H](C)[C@@H]3O (stereo partly drawn)	20.98%

The compounds below were run on Candida albicans. Settings: 20 µM.

SMILES	Inhibition
O=C(O)c1ccccc1-c1ccccc1C(=O)Nc1ccc2c(c1)nc(O)c1ccccc12	7.22%
COc1cccc(NC(S)=Nc2ccc(O)cc2)c1	8.24%
Cc1cnc2c(N)cc(C)c(C)c2c1	23.1%
CC(C)c1ccc(-c2nc3ccccc3s2)cc1	8.12%
Cn1ncc2c(Nc3cccc(Cl)c3)nc(Nc3cccc(Cl)c3)nc21	-1.22%
COc1ccc(C(=S)N2CCN(c3cccc(Cl)c3)CC2)cc1	9.51%
CC(C)(C)n1nc(C2CC2)cc1NC(=O)Nc1ccccc1	1.47%
c1ccc(-c2nc[nH]c2-c2ccccc2)cc1	-1.64%
O=C(Nc1ccc(Cl)c(Cl)c1)Nc1ccccc1O	3.05%
Cc1ccc(/N=N\c2c(O)ccc3[nH]nnc23)cc1	13.2%
CCOC(=O)Nc1csnn1	5.16%
O=C(O)c1cc(O)ccc1/N=N/c1ccccc1	10.2%
COc1cc2c(c(OC)c1O)C(=O)CO2	3.59%
Cc1nc2ccccc2nc1NS(=O)(=O)c1ccc(N)cc1	4.92%
CNC1(C(N)=O)CCNCC1	-0.33%
Cc1cccc(C(O)C(O)c2cccc(C)n2)n1 (stereo not drawn)	0.07%
COc1cc(/C=N/N=c2\[nH]c3c(=O)n(C)c(=O)n(C)c3[nH]2)ccc1O	48.3%
COc1ccc(/N=N/c2ccc(N)nc2N)cc1	4.94%
CCC(CO)Nc1nc2ccc(Cl)cc2c2ccccc12 (stereo not drawn)	4.64%
CSc1ccc(NC(=O)Nc2cc(C)ccn2)cc1	0.13%

SMILES	Inhibition
CC1CCC(C(C)C)C(NC(=O)c2ccncc2)C1 (stereo not drawn)	-0.85%
Cc1ccc(C)c(-n2c(-c3ccc(Br)cc3)cs/c2=N\C(=O)c2ccccc2F)c1	4.24%
O=C1C(Br)=Cc2cccc3cccc1c23	32.2%
Cn1ncc2c(Nc3ccc(Br)cc3)nc(Nc3ccc(Br)cc3)nc21	-0.11%
NC(=O)c1cc(C(N)=O)nc(Cl)n1	-2.97%
O=S(=O)(O)c1ccc(/N=N/c2ccccc2)cc1	2.54%
CCOC(=O)Nc1cc2c(c(N)n1)N=C(c1ccccc1)CN2	5.55%
Cc1nc2ccc(Cl)cn2c1[N+](=O)[O-]	5.38%
CC(C)(C)c1ccc(C(=O)Nc2ccc(S(N)(=O)=O)cc2)cc1	2.9%
O=C(O)c1cnn2c(S)ncnc12	-0.99%
c1ccc(-c2nnc3oc(-c4cccs4)nn23)cc1	19.4%
Clc1ccccc1-c1nc(-c2ccncc2)no1 [PIFEXOLE]	12.7%
COC1OC(O)C(NC(=O)C(F)(F)F)CC1O (stereo not drawn)	3.69%
C=CCNC(=O)C1COc2ccccc2O1 (stereo not drawn)	1.99%
Cn1c(=O)c2c(nc(Cc3ccc(N)cc3)n2C)n(C)c1=O	-1.67%
CSc1nc(C)cc(S)n1	18.9%
O=C(OCC(O)COC(=O)c1cccnc1)c1cccnc1	1.84%
CN1CCN(C(=O)Nc2ccc([N+](=O)[O-])cc2)CC1	1.28%
CCCc1cc(=O)oc2c3c(c4c(c12)OC(C)(C)C=C4)OC(C)[C@H](C)[C@@H]3O (stereo partly drawn)	7.97%
